From PubChem BioAssay (NCATS)
Records with an inconclusive call do not appear. Active and inactive are the calls of the source. Calls follow the shape of the dose curve; as a rule, active = well fitted curve in the direction sought with a large enough effect; inconclusive = small, poorly fitted or top-dose-only effect, or another doubt; inactive = no such curve, though single readings can be large; an effect the other way counts as inactive or inconclusive.

Columns and labels:
[1] = qHTS of pediatric cancer cell lines to identify multiple opportunities for drug repurposing: Primary screen for TC32 cells (AID 1347089); also: nearly all actives have a fitted effect of over 60% in size; as to activity change, negative = cytotoxic: % is scaled to controls: 0 for no effect and ±100 for the full control effect
Outline: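 A viability screen of TC32 cells was run over 48 h, with primary MIPE doses spanning 0.78 nM–46 µM and NPC doses 0.59 nM–46 µM. ATP luminescence (CellTiter-Glo) served as the read-out.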

[2] = qHTS of pediatric cancer cell lines to identify multiple opportunities for drug repurposing: Primary screen for DAOY cells (AID 1347090); also: nearly all actives have a fitted effect of over 55% in size;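 as to activity change, negative = cytotoxic: series mostly up to about 46 µM; plate controls were DMSO for no effect and bortezomib for full effect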
Outline: (§1)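 Viability measured as metabolically active cells via CellTiter-Glo luminescence following 48 hours of compound exposure, 11-point dilutions in confirmatory testing. 500-1,000 cells/well plated 5 hours before dosing; controls were DMSO and 2.3 µM bortezomib.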

[3] = qHTS of pediatric cancer cell lines to identify multiple opportunities for drug repurposing: Primary screen for SJ-GBM2 cells (AID 1347091);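 as to activity change, negative = cytotoxic: plate controls were DMSO neutral control for no effect and bortezomib for full effect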
Outline: as §1

[4] = qHTS of pediatric cancer cell lines to identify multiple opportunities for drug repurposing: Primary screen for A673 cells (AID 1347092); also: nearly all actives have a fitted effect of over 45% in size; as to activity change, negative = cytotoxic: % is scaled to controls: 0 for no effect and ±100 for the full control effect
Outline: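 Titration-based qHTS on A673 cells: MIPE compounds spanned 11 points (0.78 nM to 46 µM final), NPC compounds 8 points (0.59 nM to 46 µM final). Viability after 48 h was measured by ATP luminescence.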

[5] = qHTS of pediatric cancer cell lines to identify multiple opportunities for drug repurposing: Primary screen for SK-N-MC cells (AID 1347093);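 as to activity change, negative = cytotoxic: series mostly up to about 46 µM; plate controls were DMSO neutral control for no effect and bortezomib for full effect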
Outline: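 Metabolically active cells were quantified by ATP-dependent luminescence (CellTiter-Glo, 15 min at room temperature) following 48 h treatment. Cells had been plated at 500-1,000 per well and settled for 5 h beforehand.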

[6] = qHTS of pediatric cancer cell lines to identify multiple opportunities for drug repurposing: Primary screen for BT-37 cells (AID 1347094);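 as to activity change, negative = cytotoxic: series mostly up to about 57 µM; plate controls were DMSO for no effect and bortezomib for full effect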
Outline: (§2)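 Plated cells (500-1,000 per well, growth media) were allowed to settle for 5 hours, treated with compound dilutions for 48 hours, then lysed with CellTiter-Glo for 15 min at room temperature before luminescence reading.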

[7] = qHTS of pediatric cancer cell lines to identify multiple opportunities for drug repurposing: Primary screen for NB-EBc1 cells (AID 1347095);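 as to activity change, negative = cytotoxic: plate controls were DMSO neutral control for no effect and bortezomib for full effect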
Outline: as §2

[8] = qHTS of pediatric cancer cell lines to identify multiple opportunities for drug repurposing: Primary screen for U-2 OS cells (AID 1347096); also: nearly all actives have a fitted effect of over 50% in size;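 as to activity change, negative = cytotoxic: plate controls were DMSO wells for no effect and bortezomib positive control wells for full effect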
Outline: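 Viability after 48 h compound treatment at 37C, 500-1,000 cells/well, read as ATP luminescence with CellTiter-Glo. Primary screens used 11-point (MIPE, 0.78 nM-46 µM) or 8-point (NPC, 0.59 nM-46 µM) final concentrations; follow-up screens used 11-point dilutions.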

[9] = qHTS of pediatric cancer cell lines to identify multiple opportunities for drug repurposing: Primary screen for Saos-2 cells (AID 1347097); also: nearly all actives have a fitted effect of over 40% in size; as to activity change, negative = cytotoxic: % is scaled to controls: 0 for no effect and ±100 for the full control effect
Outline: as §2
Potency is read from the fitted curve at half-maximal effect.

CC(C)(C)OC(=O)Nc1ccc(-c2cc(C(=O)NCCCCCCC(=O)NO)no2)cc1
active: Potency [1] 9300 nM | Potency [2] 4690 nM | Potency [3] 1480 nM | Potency [4] 2960 nM | Potency [5] 833 nM | Potency [6] 5440 nM | Potency [7] 1180 nM | Potency [8] 4690 nM | Potency [9] 2350 nM

COc1ccc(CC2c3cc(OC)c(OC)cc3CC[N+]2(C)CCC(=O)OCCCCCOC(=O)CC[N+]2(C)CCc3cc(OC)c(OC)cc3C2Cc2ccc(OC)c(OC)c2)cc1OC (stereo unspecified)
inactive: activity change, negative = cytotoxic [1] -1.18% [at 9.17 µM] | activity change, negative = cytotoxic [2] -5.91% [at 9.22 µM] | activity change, negative = cytotoxic [3] 27.6% [at 9.22 µM] | activity change, negative = cytotoxic [4] -4.72% [at 9.22 µM] | activity change, negative = cytotoxic [5] -16.8% [at 9.22 µM] | activity change, negative = cytotoxic [6] 6.03% [at 11.5 µM] | activity change, negative = cytotoxic [7] 16.9% [at 9.22 µM] | activity change, negative = cytotoxic [8] 3.34% [at 9.22 µM]

Nc1cc(C(F)(F)F)c(-c2cc(N3CCOCC3)nc(N3CCOCC3)n2)cn1
active: Potency [1] 2620 nM | Potency [2] 372 nM | Potency [3] 296 nM | Potency [4] 235 nM | Potency [5] 29.6 nM | Potency [6] 1530 nM | Potency [7] 166 nM | Potency [9] 1480 nM

NC(=O)Nc1cc(-c2cccc(F)c2)sc1C(=O)N[C@H]1CCCNC1
active: Potency [1] 2340 nM | Potency [2] 1870 nM | Potency [3] 235 nM | Potency [4] 187 nM | Potency [5] 37.2 nM | Potency [6] 485 nM | Potency [7] 296 nM | Potency [8] 935 nM | Potency [9] 1320 nM

Cc1cnc(Nc2ccc(F)cc2Cl)nc1-c1c[nH]c(C(=O)N[C@H](CO)c2cccc(Cl)c2)c1
active: Potency [2] 7430 nM | Potency [3] 264 nM | Potency [4] 37.2 nM | Potency [5] 2350 nM | Potency [6] 485 nM | Potency [8] 7430 nM | Potency [9] 1480 nM
inactive: Potency [1]

Cc1cc(C(=O)N2CCN(c3cccc(Cl)c3)CC2)n(-c2ccccc2)n1
active: Potency [1] 2940 nM | Potency [2] 743 nM | Potency [3] 118 nM | Potency [4] 590 nM | Potency [5] 118 nM | Potency [6] 6110 nM | Potency [7] 66.2 nM | Potency [9] 118 nM

Cc1ccc(C(=O)Nc2cccc(C(F)(F)F)c2)cc1-c1ccc2nc(NCCN3CCOCC3)ncc2c1
active: Potency [1] 18600 nM | Potency [2] 14800 nM | Potency [3] 6620 nM | Potency [4] 4690 nM | Potency [5] 4690 nM | Potency [6] 6110 nM | Potency [9] 5900 nM
inactive: Potency [8]

O=c1[nH]c(=O)n(C2CCCO2)cc1F (stereo unspecified)
inactive: Potency [1] | Potency [2] | Potency [3] | Potency [4] | Potency [5] | Potency [6] | Potency [8] | Potency [9]

CC=C1NC(=O)[C@H]2CSSCCC=C[C@H](CC(=O)N[C@H](C(C)C)C(=O)N2)OC(=O)[C@H](C(C)C)NC1=O
active: Potency [1] 58.7 nM | Potency [2] 29.6 nM | Potency [3] 14.8 nM | Potency [4] 11.8 nM | Potency [5] 10.5 nM | Potency [6] 10.9 nM | Potency [8] 29.6 nM | Potency [9] 11.8 nM

CC(=O)OCCN1C(=O)c2c(C)nc3ccc(S(=O)(=O)N4CCOCC4)cc3c2C1=O
inactive: Potency [1] | Potency [2] | Potency [3] | Potency [8]
active: Potency [4] 7430 nM | Potency [5] 20900 nM | Potency [6] 5440 nM

CN1CCN(c2ccc3nc(-c4c(N)c5c(F)cccc5[nH]c4=O)[nH]c3c2)CC1
inactive: Potency [2]
active: Potency [1] 14700 nM | Potency [3] 20900 nM | Potency [4] 14800 nM | Potency [5] 14800 nM | Potency [6] 15300 nM | Potency [7] 3720 nM | Potency [8] 18700 nM | Potency [9] 5900 nM

Cc1nc(N)ncc1-c1nc(N2CCOCC2)c2sc(C(C)(C)O)cc2n1
active: Potency [1] 2340 nM | Potency [2] 935 nM | Potency [3] 1050 nM | Potency [4] 1180 nM | Potency [5] 46.9 nM | Potency [6] 6110 nM | Potency [9] 833 nM

COc1ccc(-c2cc3c(C)nc(N)nc3n(C3CCC(OCCO)CC3)c2=O)cn1 (stereo unspecified)
active: Potency [1] 186 nM | Potency [2] 118 nM | Potency [3] 23.5 nM | Potency [4] 93.5 nM | Potency [5] 5.3 nM | Potency [6] 243 nM | Potency [7] 59 nM | Potency [8] 469 nM | Potency [9] 187 nM

Cc1c(CN2CCN(S(C)(=O)=O)CC2)sc2c(N3CCOCC3)nc(-c3cnc(N)nc3)nc12
active: Potency [1] 294 nM | Potency [2] 118 nM | Potency [3] 46.9 nM | Potency [4] 187 nM | Potency [5] 4.7 nM | Potency [6] 193 nM | Potency [7] 33.2 nM | Potency [9] 332 nM

COc1cc2c(Oc3ccc(NC(=O)C4(C(=O)Nc5ccc(F)cc5)CC4)cc3F)ccnc2cc1OCCCN1CCOCC1
active: Potency [1] 5870 nM | Potency [2] 18700 nM | Potency [3] 11.8 nM | Potency [4] 2350 nM | Potency [5] 743 nM | Potency [6] 27300 nM | Potency [7] 4180 nM | Potency [8] 14800 nM | Potency [9] 2640 nM

CN[C@H]1CCc2cc(OC)c(OC)c(OC)c2-c2ccc(OC)c(=O)cc21
active: Potency [1] 37 nM | Potency [2] 3.7 nM | Potency [3] 1 nM | Potency [4] 1.2 nM | Potency [5] 2.6 nM | Potency [6] 6.1 nM | Potency [7] 1 nM | Potency [9] 3.7 nM
